In the library only some 4.3% were active in any assay of this set; here they are far more common.
MITF TRPM1 HTS: increases MITF-driven TRPM1 promoter luciferase signal; actives 0.75% (n = 300,000); SK-MEL-5 TRPM1-promoter luciferase, 24 h; % of positive control, neutral wells = 0; activation, % at 12.5 µM; AID 588334;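 active = mean activation of at least 80% with every replicate also reaching 80%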;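 also: 0% = neutral control wells and 100% = parthenolide positive control wells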
Wnt bcat act: activators of Wnt/beta-catenin signaling; activation, % at 9.35 µM; Wnt/beta-catenin reporter cell assay, activator, plate reader; actives 1.2% (n = 300,000); in the data active = activation above about 30%, passing the limit was not always enough;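 also: 0% = neutral control wells and 100% = positive control wells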
esBAF inh: inhibitors of esBAF chromatin remodeling in mouse ES cells; Bmi1-luciferase knock-in reporter, 24 h; 100% = twice the neutral-well signal; reporter increase, % at 12.5 µM; actives 2% (n = 350,000); in the data active = activation above about 40%;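 also: 0% = median of the plate's neutral control wells and 100% = double that signal; a rise in the Bmi1 reporter signal indicates esBAF inhibition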
SMARCA2 activ: activators of SMARCA2 function; actives 1% (n = 370,000); AID 652017; MG213 cells, MMTV-luciferase reporter, dexamethasone, overnight; activation, % at 9.1 µM; in the data active = activation above about 7.8%;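 also: 0% = vehicle wells and 100% = reference activator wells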
HSF-1 act: increases HSF-1 driven luciferase reporter signal | NIH3T3-HGL HSF-1 luciferase reporter, MG132, 8 h; 100% = twice DMSO control signal | activation, % at 9 µM | actives 1.7% (n = 300,000) | AID 504408;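 active = mean replicate activation of at least 50% with a set share of replicates each reaching 50%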;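 also: 0% = median of the neutral control wells and 100% = twice that signal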
HSF1 inh: HSF1 inhibition; NIH3T3-HGL HSE-luciferase, MG132-induced, luminescence 8 h; hits give low values; activity change, negative = inhibition, % at 7.5 µM (by protocol); actives 0.77% (n = 300,000); AID 2098;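 active = more than half of replicate wells show activity change below -50%, luminescence cut by over half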;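 also: luciferase reports HSF-1 transcriptional activity via heat shock element; 0% = median of DMSO wells and -100% = zero luminescence signal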
SMARCA2 conf: confirmation of SMARCA2 (BRM) function activators; actives 30% (n = 3,500); MG213 cells, MMTV-luciferase with dexamethasone, luminescence, overnight; MG213 cells expressing E1A, Rb sequestered; DMSO wells 0%, reference activator 100%; shares compounds with SMARCA2 activ; activation, % at 9.1 µM;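 active = activation above its plate's cutoff, the mean activation of tested wells plus 3 SD, cut at about 7.9% in these data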
VP16 Luc act: GAL4-VP16 reporter activation counter-screen; activation, % at 9.1 µM; shares compounds with SMARCA2 activ; actives 41% (n = 3,500); AID 686939; HEK293 GAL4-VP16 pG5luc reporter, luciferase luminescence; scaled: DMSO wells 0%, SAHA wells 100%;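 active = activation above the solvent-only control well mean plus 3 SD, averaged across control plates, cut at about 5.2% in these data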
The depositor's hits bear a star.

Screening CCCOc1ccc(-c2cn3ccccc3n2)cc1 returned MITF TRPM1 HTS -8, Wnt bcat act 8, SMARCA2 activ 8.2*, SMARCA2 conf 6 and VP16 Luc act 9.7*.
Screening CO[C@@H]1CN(C)C(=O)c2ccc(NS(=O)(=O)c3ccc(Oc4ccccc4)cc3)cc2OC[C@@H](C)NC[C@@H]1C returned esBAF inh -2.
O=C(CC(=O)c1ccccc1)Nc1ccccn1 was read as Wnt bcat act 24, esBAF inh 6, SMARCA2 activ 13*, HSF-1 act -2, HSF1 inh 7, SMARCA2 conf 7 and VP16 Luc act 9.2*.
Screening CC(C)CC#Cc1ccc2c(c1)O[C@@H](CN(C)Cc1ccccc1F)[C@H](C)CN([C@H](C)CO)S2(=O)=O returned esBAF inh -7.
For CCOC(=O)c1sc(NC(=O)Nc2ccccc2Cl)cc1C the results were MITF TRPM1 HTS 33, Wnt bcat act 13, SMARCA2 activ 1, HSF-1 act -7 and HSF1 inh 2.
OC[C@H]1O[C@@H](c2nc(-c3ccc(Br)cc3)no2)C[C@@H]1O was read as Wnt bcat act 27, esBAF inh 30 and SMARCA2 activ 2.
For Cn1c(SCC(=O)Nc2ccc(S(=O)(=O)Nc3nccs3)cc2)nc2sc3c(c2c1=O)CCCC3 the results were SMARCA2 activ 11*, SMARCA2 conf 3 and VP16 Luc act 1.
CCCC(=O)Nc1ccc2c(c1)C(=O)N(C)C[C@H](OC)[C@@H](C)CN(C(=O)C1CCCC1)[C@H](C)CO2 was read as esBAF inh -3.
Cc1ccc(-c2nc3ccc(C)cn3c2CC2CCCCC2)cc1 was read as Wnt bcat act 24, SMARCA2 activ 8.1*, SMARCA2 conf 1 and VP16 Luc act 5.1*.
`Cc1cccc(NC(=O)Nc2nnc(N3CCCCC3C)s2)c1C` (stereo unspecified) gave Wnt bcat act -3, esBAF inh 20, SMARCA2 activ 8.0*, HSF-1 act -6, HSF1 inh -6, SMARCA2 conf -2 and VP16 Luc act 2.
Screening Cc1occc1C(=O)N/N=C/c1cnn(C)c1C returned MITF TRPM1 HTS 46, Wnt bcat act 19, esBAF inh 35, SMARCA2 activ 8.8*, HSF-1 act 21, HSF1 inh 13, SMARCA2 conf 4 and VP16 Luc act 5.
For O=C(/C=C/c1ccc2c(c1)OCO2)Nc1cccnc1 the results were MITF TRPM1 HTS 72, Wnt bcat act 11, SMARCA2 activ 13*, HSF-1 act 30, HSF1 inh 2, SMARCA2 conf 5 and VP16 Luc act 5.6*.
`CCOC(=O)c1ccc(Nc2ncccc2[N+](=O)[O-])cc1` gave MITF TRPM1 HTS 66, Wnt bcat act 20, esBAF inh inconclusive, SMARCA2 activ 8.3*, HSF-1 act 19, HSF1 inh 26, SMARCA2 conf 16* and VP16 Luc act 6.2*.
For CCC(=O)Nc1cc(C(=O)OCC(=O)c2ccccc2)ccc1C the results were MITF TRPM1 HTS 77, Wnt bcat act 35*, SMARCA2 activ 11*, HSF-1 act 13, HSF1 inh -3, SMARCA2 conf 4 and VP16 Luc act 7.7*.
CNC[C@H]1OCCCC[C@@H](C)Oc2ccc(NS(=O)(=O)c3ccc(C)cc3)cc2C(=O)N([C@@H](C)CO)C[C@@H]1C was read as esBAF inh 3.
Screening C[C@@H]1CCCCO[C@H](CN(C)C(=O)Nc2cccc3ccccc23)[C@@H](C)CN([C@@H](C)CO)C(=O)c2cc(N(C)C)ccc2O1 returned esBAF inh -2.
`O=C(Nc1cccc(C(=O)Nc2cccc(Br)c2)c1)c1ccccc1` gave MITF TRPM1 HTS 31, Wnt bcat act 2, esBAF inh 4, SMARCA2 activ 0, HSF-1 act 7 and HSF1 inh 10.
Cn1c2ccccc2c(=O)c2ccc(C#CC3(N)CCCCC3)cc21 was read as MITF TRPM1 HTS -13, Wnt bcat act 24, esBAF inh -15, SMARCA2 activ 19*, HSF-1 act -41, HSF1 inh -43, SMARCA2 conf 44* and VP16 Luc act 19*.
Cc1cc2oc(C(=O)Nc3nonc3C)c(C)c2cc1C was read as MITF TRPM1 HTS 120*, Wnt bcat act inconclusive, esBAF inh 77*, SMARCA2 activ 8.9*, HSF-1 act 37, HSF1 inh 14, SMARCA2 conf 7 and VP16 Luc act 11*.
For C[C@H](CO)N1C[C@H](C)[C@H](CN(C)C(=O)c2ccccc2F)Oc2ncc(C#C[C@@H](C)O)cc2C1=O the results were esBAF inh -5.
Screening CN(C)c1ccc(/C=C(/C#N)C(=O)Nc2nc3c(s2)CCN(Cc2ccccc2)C3)cc1 returned MITF TRPM1 HTS 18, Wnt bcat act -6, esBAF inh 28, SMARCA2 activ 8.9*, SMARCA2 conf -5 and VP16 Luc act 6.9*.
Screening O=C(C[C@@H]1CC[C@@H]2[C@H](COC[C@@H](O)CN2Cc2nccs2)O1)NCc1ccc(Cl)cc1 returned esBAF inh 0.
For O=C(NCC1CCCO1)c1cc2c(s1)CCC2 (stereo unspecified) the results were MITF TRPM1 HTS 9, Wnt bcat act 6, SMARCA2 activ 2, HSF-1 act 10 and HSF1 inh 13.
Screening O=C(COc1ccccc1Cl)NCCc1ccc2c(c1)OCCO2 returned MITF TRPM1 HTS 29, Wnt bcat act -2, SMARCA2 activ 11*, HSF-1 act 6, HSF1 inh 7, SMARCA2 conf 4 and VP16 Luc act 1.
Oc1ccc(-c2nc3ccccc3s2)c(O)c1 was read as MITF TRPM1 HTS 56, Wnt bcat act 58*, SMARCA2 activ 14*, HSF-1 act 61*, HSF1 inh 31, SMARCA2 conf 6 and VP16 Luc act 10*.
For Cc1noc(C)c1NC(=O)Nc1ccc2c(c1)CC(=O)N([C@@H](C)CO)C[C@@H](C)[C@H](CN(C)C(=O)NC(C)C)O2 the results were esBAF inh 0.
`O=C1CN(c2ccccc2)C(=S)N1C(=O)c1ccc(Br)cc1` gave Wnt bcat act 0, esBAF inh inconclusive, SMARCA2 activ 8.8*, HSF-1 act 49, HSF1 inh 15, SMARCA2 conf 7 and VP16 Luc act 16*.

Assay outcomes from PubChem.
